Assay results published in PubChem BioAssay (NCI).
Compounds without any hit were thinned out: in the full panel of roughly 79,000, 15% have a hit. Rule as the data show it: active = growth inhibition above about 70%; inactive = the rest.

Tests used:
[1] = NCI Yeast Anticancer Drug Screen. Data for the rad50 strain (AID 155);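 also: 0% = growth of vehicle-only cultures of the same strain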; conditions: S. cerevisiae rad50 strain growth inhibition; at 50.0 µM; hits give high values
How it was run: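 Inhibition values express reduced yeast growth in compound-treated cultures relative to vehicle-treated controls.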

[2] = NCI Yeast Anticancer Drug Screen. Data for the mec2-1 strain (AID 157); conditions: S. cerevisiae mec2-1 strain, at 50.0 µM, hits give high values
How it was run: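 Each compound was tested on mec2-1 yeast, a strain altered in DNA damage repair or cell cycle control. Growth inhibition is reported relative to vehicle.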

[3] = NCI Yeast Anticancer Drug Screen. Data for the sgs1 mgt1 strain (AID 161);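 also: 0% = growth of cultures given vehicle only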; conditions: S. cerevisiae sgs1 mgt1 strain, at 50.0 µM, hits give high values
How it was run: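 Read-out: growth inhibition vs vehicle controls. Cells: mutant yeast strain deficient in DNA damage repair.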

[4] = NCI Yeast Anticancer Drug Screen. Data for the cln2 rad14 strain (AID 165);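 also: 0% = growth equal to vehicle treated cultures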; conditions: S. cerevisiae cln2 rad14 strain, at 50.0 µM, hits give high values
How it was run: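 Test compounds were added to cln2 rad14 yeast cultures; inhibition of growth was then determined by comparison with vehicle treatment.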

[5] = NCI Yeast Anticancer Drug Screen. Data for the bub3 strain (AID 167); conditions: S. cerevisiae bub3 mutant strain, at 50.0 µM, hits give high values
How it was run: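 Steps: expose the mutant yeast strain to compound; grow alongside vehicle-treated cultures; measure growth; express inhibition against the vehicle cultures.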

[6] = NCI Yeast Anticancer Drug Screen. Data for the mlh1 rad18 strain (AID 175); conditions: S. cerevisiae mlh1 rad18 strain growth inhibition; at 50.0 µM; hits give high values
How it was run: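 Inhibition values reflect reduced growth of mutant yeast versus vehicle-treated controls following compound exposure; the mutations affect DNA damage repair.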

Measured: growth inhibition

COCc1onc(-c2ccc(OC)cc2)c1-c1ccc(OC)cc1
inactive: [1] 8.25% | [2] 20.4% | [3] 3.6% | [4] 30.9% | [5] 49.4% | [6] 31.4%

CN1C(CC(=O)c2ccccc2)CCCC1CC(O)c1ccccc1 (configuration not stated)
inactive: [1] 13.9% | [2] 2.25% | [3] 25.4% | [4] 40.4% | [5] -2.4% | [6] 36.1%

Cc1c(Cl)cccc1NC(=O)OCCCc1ccccc1
inactive: [1] 1.5% | [2] 10.2% | [3] 15.6% | [4] -9.45% | [5] 9.35% | [6] 10.2%

COc1ccc(C(=O)c2ccccc2)cc1OC
inactive: [1] 2.95% | [2] 13.8% | [3] -4.25% | [4] -21.4% | [5] -1.2% | [6] -7.85%

CC(C(=O)O)N(C)C(=O)c1cnc2ccccc2n1 (configuration not stated)
inactive: [1] -0.1% | [2] -1.15% | [3] -1.5% | [4] 23% | [5] 18.6% | [6] -2%

CO/C(=N\N=C\c1ccc(OC)c(OC)c1)c1ccncc1
inactive: [1] -21.6% | [2] -37.9% | [3] -12.9% | [4] -7.75% | [5] -28.6% | [6] -40%

CSc1cc(Cl)c(C)cc1S(=O)(=O)n1cc[nH]c1=O
inactive: [1] -2.4% | [2] 1.4% | [3] 3.35% | [4] -0.05% | [5] -3.75% | [6] 17.1%

CSc1ccc(NC(=O)Nc2cc(Cl)c(Cl)cc2C)cc1
inactive: [1] 4.7% | [2] 60.5% | [3] 46.8% | [4] -1.95% | [5] 35% | [6] 25.2%

COc1cc(C=C2C(=O)NC(=O)NC2=O)ccc1OCc1ccccc1
inactive: [1] -0.15% | [2] -1.5% | [3] -1.1% | [4] 3.3% | [5] -22.3% | [6] -42.6%

CC1CNC(=S)SSC(=S)N1 (configuration not stated)
inactive: [1] 35.8% | [2] 26.5% | [3] 20.9% | [4] 32.7% | [5] 14.1% | [6] 27.7%

Cc1cnc2c(N)nc(-c3ccccc3)nc2n1
inactive: [1] 8.55% | [2] -2.1% | [3] -6.9% | [4] -39.4% | [5] -5.15% | [6] -0.45%

FC(F)(F)c1cccc(C=NC23CC4CC(CC(C4)C2)C3)c1
inactive: [1] -16.4% | [2] -14.6% | [3] -2.05% | [4] 10.4% | [5] -30% | [6] 8.75%

Cc1nn(C(=O)c2ccc(Cl)cc2)c2c1C(c1ccc(O)cc1)SC(N)=N2 (configuration not stated)
inactive: [1] -33% | [2] -49.1% | [3] -43.7% | [4] -26.8% | [5] -23.9% | [6] -31.2%

COCCCNC(=O)C1=CCCN(C)C1
inactive: [1] 6% | [2] -3.45% | [3] -3.55% | [4] -2.45% | [5] -1.55% | [6] -3.3%

CCc1nnc2sc(=S)[nH]n12
inactive: [1] -7.65% | [2] -14.6% | [3] -15.8% | [4] -7.4% | [5] 2.45% | [6] -12.9%

ClCCn1nc2c(c1-c1ccccc1)CCc1ccccc1-2
inactive: [1] -8% | [2] -1.05% | [3] -10.4% | [4] -19.4% | [5] 11.1% | [6] -2.85%

CC(O)CN1CCOCC1 (configuration not stated)
inactive: [1] 9.55% | [2] 2.2% | [3] -0.1% | [4] 15.2% | [5] -9.85% | [6] 3.55%

CC1=NN(C(=O)c2ccncc2)C(=O)C1N=Nc1ccc(F)cc1 (configuration not stated)
inactive: [1] -4.65% | [2] -10.2% | [3] -7.65% | [4] -5.2% | [5] -7.15% | [6] -4.9%

O=c1cc(Nc2ccccc2Cl)[nH]c(=O)[nH]1
inactive: [1] 9.8% | [2] 2.2% | [3] -5.15% | [4] -41.8% | [5] -27.4% | [6] -13.2%

O=Cc1ccc(/C=C2\NC(=O)NC2=O)cc1
inactive: [1] -6.25% | [2] -7.9% | [3] -26.9% | [4] -0.05% | [5] -9.3% | [6] -5.55%

COc1cc([N+](=O)[O-])c(C(=O)O)c(C(=O)O)c1OC
inactive: [1] 9.8% | [2] -5.55% | [3] 3.7% | [4] -2.2% | [5] 1.7% | [6] 1.15%

C=C1C(O)CCC2(C)C1CCC1C2CCC2(C)C(C(C)CCCC(C)C)CCC12 (configuration not stated)
inactive: [1] -5% | [2] -5.35% | [3] -3.1% | [4] -39.6% | [5] -4.4% | [6] -2.45%

N/C=N/O
inactive: [1] 19.9% | [2] 4.35% | [3] 16.6% | [4] 18.2% | [5] 18.8% | [6] 22.7%

Cc1ccc2c(c1)C(C)CC2(C)C (configuration not stated)
inactive: [1] 1.8% | [2] -6.55% | [3] -4.6% | [4] 3.65% | [5] 8.95% | [6] 2.15%

Nc1ncnc2c1ncn2C1CCC(COS(N)(=O)=O)C1 (configuration not stated)
inactive: [1] 4.3% | [2] 3.65% | [3] 5% | [4] -6.7% | [5] 4.2% | [6] 15.4%

C=C1C(=O)OC2CC3(CO3)C3C(O)C(O)CC3(C)CC12 (configuration not stated)
inactive: [1] 2.4% | [2] 2.45% | [3] -14.2% | [4] -13.6% | [5] -42.5% | [6] -70.7%

O=C(/C=C/c1ccc(Cl)cc1)c1cc(Cl)ccc1O
inactive: [1] -14.4% | [2] -25.3% | [3] -13.8% | [4] -27.8% | [5] 16.2% | [6] -10.2%

CSc1nnc(SC)s1
inactive: [1] -3.3% | [2] -22.6% | [3] -18.8% | [4] 22.9% | [5] 1.4% | [6] -9.35%

CN1C(c2ccccc2)=C(C#N)C(=O)CC(c2ccc(Cl)cc2)N1C (configuration not stated)
inactive: [1] -7.75% | [2] 0.05% | [3] -4.75% | [4] -15.8% | [5] -15.8% | [6] 2.65%

N#CC(CC(=O)O)=C(c1ccccc1)c1ccccc1
inactive: [1] -6.75% | [2] -22.2% | [3] -20.5% | [4] 11.7% | [5] -50.8% | [6] 8.95%

Nc1[nH]c(=O)ncc1[N+](=O)[O-]
inactive: [1] 2.5% | [2] -4.1% | [3] 5.9% | [4] -25.4% | [5] -16.2% | [6] -0.65%

Cc1cc(C)c(C(=O)/C=C(\N)C(=O)c2c(C)cc(C)cc2C)c(C)c1
inactive: [1] -7.05% | [2] 0% | [3] 2.75% | [4] 14.7% | [5] 27.1% | [6] 4.75%

CC1(C)CSC(C)(C)C(=O)N1
inactive: [1] 4.9% | [2] -1.95% | [3] -3.6% | [4] -6.85% | [5] -2.2% | [6] -1.1%

COC(=O)N1c2ccccc2C23CCN4CCCC5(CCC12C(C(=O)O)C5)C43 (configuration not stated)
inactive: [1] -2.6% | [2] 8.2% | [3] 0.15% | [4] -9.45% | [5] 3.9% | [6] 9.7%

O=C1CCCCCCCS(=O)(=O)C1
inactive: [1] -8.55% | [2] -0.05% | [3] -4.75% | [4] -19.6% | [5] -4.95% | [6] -0.2%

CC(C)(C)C(=O)CC(=O)C(C)(C)C
inactive: [1] -3.9% | [2] -9.5% | [3] 2.25% | [4] -57.4% | [5] -2.8% | [6] -15.8%

CCOC(=O)CNc1nnnn1C1OC(CO)C(O)C1O (configuration not stated)
inactive: [1] -2.05% | [2] -13.1% | [3] -11.4% | [4] 11.7% | [5] -12% | [6] -19.6%

O=P(NC1CCCCC1)(NC1CCCCC1)c1ccccc1
inactive: [1] -10.9% | [2] 13.2% | [3] -5.1% | [4] 18.3% | [5] 13.6% | [6] 1.25%

COc1cc(C)c(C(=O)/C=C/c2cc(OC)c(O)c(OC)c2)cc1O
inactive: [1] 55.7% | [2] 36.9% | [3] 39.6% | [4] 35.6% | [5] 46.2% | [6] 46.7%

COc1ncn(C2CC(OC(=O)c3ccc(C)cc3)C(COC(=O)c3ccc(C)cc3)O2)c(=O)n1 (configuration not stated)
inactive: [1] -8.3% | [2] -9.1% | [3] -14.7% | [4] -22.4% | [5] -0.6% | [6] -3.05%

S=P(c1ccccc1)(c1ccccc1)C(P(c1ccccc1)c1ccccc1)P(c1ccccc1)c1ccccc1
inactive: [1] 47.9% | [2] 49.9% | [3] 46.1% | [4] 49.7% | [5] 33.5% | [6] 62%

O=S(=O)(c1ccc(Br)cc1)N1CCN(S(=O)(=O)c2ccc(Br)cc2)CC1
inactive: [1] -24.4% | [2] -23.9% | [3] -35.2% | [4] -43.2% | [5] -23.4% | [6] -10.1%
